Measured values from PubChem BioAssay (NCATS).
“And” between values parts separate entries of the source, which are not always exact repeats. Equal values may be shown once. Results filed as inconclusive are left out. The source made the active and inactive calls. The call rests on the fitted dose curve; in most records, active means well fitted curve in the direction sought with a large enough effect; inconclusive means small, poorly fitted or top-dose-only effect, or another doubt; inactive means no such curve, though single readings can be large; an effect the other way counts as inactive or inconclusive.

Test: Viability qHTS for spleen associated tyrosine kinase inhibitor (SYKi) drug resistant MV4-11 cells (AID 1963824)
Settings: SYKi-resistant MV4-11 viability, CellTiter-Glo, 72 h; series mostly up to 45 µM
In short: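 SYK inhibitor-resistant MV4-11 AML cells, 500 per well, added to predispensed compounds and incubated 72 hr at 37 C, 5% CO2. Viability measured by CellTiter-Glo luminescence after 10 min at room temperature.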
Further: nearly all actives have a fitted effect of over 35% in size.
Potency means the concentration at half of the fitted maximal effect.

| SMILES | Potency |
| --- | --- |
| COC1CC(C(=O)c2ccc3c(N)ncc(-c4ccc(-c5cnn(C)c5)cc4)c3n2)C1 (stereo not given) | 0.296 µM (active) |
| Fc1ccc2[nH]ccc2c1-c1nc(N2CCOCC2)c2sc(CN3CCN(CC4CC4)CC3)cc2n1 | 5.9 µM (active) |
| CC[C@]12CCCN3CCc4c(n(c5ccccc45)C(=O)C1)[C@@H]32 | 8.41 µM (active) and 23.1 µM (active) |
| CC1=C(/C=C/C(C)=C/C=C/C(C)=C/C(=O)Nc2ccc(O)cc2)C(C)(C)CCC1 | 2.66 µM (active) and 7.42 µM (active) |
| CN1CCN(c2ccc(Nc3ncc4cc(C#N)c(=O)n(C5CCCC5)c4n3)cc2)CC1 | 0.235 µM (active) |
| O=c1cc(N2CCOCC2)oc2c(-c3ccc4c(c3)OCCO4)csc12 | 0.59 µM (active) |
| CCOc1ccc2ccccc2c1C(=O)N[C@@H]1C(=O)N2[C@@H]1SC(C)(C)[C@@H]2C(=O)O | inactive |
| CCCCCCCCCCCCCCCCOP(=O)([O-])OCC[N+](C)(C)C | 21.1 µM (active) |
| Cc1cccc(C)c1NC(=O)c1ccc(N)cc1 | inactive |
| CCCCCN=C(N)N/N=C/c1c[nH]c2ccc(OC)cc12 | 2.66 µM (active) |
| CN1CCC[C@@H]1CCO[C@](C)(c1ccccc1)c1ccc(Cl)cc1 | 18.8 µM (active) |
| CC(C)[C@](O)(c1ccc2cc(OC(F)F)c(OC(F)F)cc2c1)c1cn[nH]n1 | 14.8 µM (active) |
| CC(=O)[C@H]1CC[C@H]2[C@@H]3C[C@H](C)C4=CC(=O)CC[C@]4(C)[C@H]3[C@@H](O)C[C@]12C | 23.7 µM (active) |
| CN[C@@H](C)C(=O)N[C@H](C(=O)N1CCC[C@H]1C(=O)Nc1snnc1-c1ccccc1)C1CCCCC1 | 0.132 µM (active) |
| COc1cc2c(cc1OC)CN(C(=O)[C@H](C)N[C@@H](CCc1ccccc1)C(=O)O)[C@H](C(=O)O)C2 | inactive |
| CCN(CC)CCNc1ccc(CO)c2sc3ccccc3c(=O)c12 | 3.76 µM (active) |
| O=c1cc(-c2ccccc2)oc2ccccc12 | 21.5 µM (active) |
| CCN(C)S(=O)(=O)Nc1ccc(F)c(C(=O)c2c[nH]c3ncc(-c4cnc(C5CC5)nc4)cc23)c1F | 4.68 µM (active) |
| CCNCCS(=O)(=O)NC[C@@]1(c2ccccc2)SC(NC(=O)C(C)(C)C)=NN1C(=O)C(C)(C)C | 0.003 µM (active) |
| COC(=O)C1=C(C)NC(C)=C(C(=O)OC(C)(C)CN(C)CCC(c2ccccc2)c2ccccc2)C1c1cccc([N+](=O)[O-])c1 (stereo not given) | 9.44 µM (active) |
| O=C(NOCC(O)CO)c1ccc(F)c(F)c1Nc1ccc(I)cc1F (stereo not given) | 0.148 µM (active) |
| Cc1cccc(CC(=O)N2CCc3c2ccc(-c2cn(C)c4ncnc(N)c24)c3F)n1 | 2.06 µM (active) |
| CN1CCC(=C2c3ccccc3Sc3ccccc32)CC1 | 16.8 µM (active) |
| CCC(=O)c1ccc2c(c1)N(CCCN(C)C)c1ccccc1S2 | 21.1 µM (active) |
| CC(=O)Oc1ccc2c(c1)CC[C@@H]1[C@@H]2CC[C@]2(C)[C@@H](O)CC[C@@H]12 | 15 µM (active) |
| CCOC(=O)[C@H](CCc1ccccc1)N[C@@H](C)C(=O)N1Cc2ccccc2C[C@H]1C(=O)O | 5.96 µM (active) |
| CC(=O)Nc1cc(Oc2ccc3c(nc(Nc4ccc(F)cc4F)n3C)c2C)ccn1 | 1.66 µM (active) |

Test: Quantitative highthroughput screen to assess conditional lethalithy of NOMO1 cells grown in RPMI1640 with untreated serum (RPMI+s) (AID 1963876)
Settings: NOMO1 AML cells in RPMI+serum, CellTiter-Glo viability, 48 h; series mostly up to 45.8 µM
In short: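 Each medium arm—HPLM with 10% dialyzed FBS, or RPMI1640 with 5 mM glucose and 10% untreated or dialyzed FBS—was screened against an 11-point, 3-fold compound titration for 48 h at 37 °C, with CellTiter-Glo luminescence as endpoint.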

| SMILES | Potency |
| --- | --- |
| COc1cc2ncnc(Nc3ccc(F)c(Cl)c3)c2cc1NC(=O)C=CCN1CCCCC1 | inactive |
| CN(C)CCOc1ccc(-c2nc(-c3ccc4c(c3)CCC4=NO)c(-c3ccncc3)[nH]2)cc1 | inactive |
| CCc1ccc(C=C2SC(=S)NC2=O)cc1 | inactive |
| O=c1ccc2ccc(O)c(O)c2o1 | inactive |
| CO[C@H]1C[C@@H]2CC[C@@H](C)[C@@](O)(O2)C(=O)C(=O)N2CCCC[C@@H]2C(=O)O[C@H]([C@H](C)C[C@@H]2CC[C@H](OP(C)(C)=O)[C@H](OC)C2)CC(=O)[C@H](C)C=C(C)[C@@H](O)[C@@H](OC)C(=O)[C@H](C)C[C@H](C)C=CC=CC=C1C | inactive |
| CC1CC2C3CCC4=CC(=O)C=C[C@]4(C)[C@@]3(F)[C@@H](O)C[C@]2(C)[C@@]1(O)C(=O)CO (stereo not given in full) | inactive |
| CC(C)OC(=O)CCCC=CC[C@@H]1[C@H](C=C[C@@H](O)COc2cccc(C(F)(F)F)c2)[C@H](O)C[C@@H]1O | 33.2 µM (active) |
| CC1(C)C(N(O)C(=O)Nc2ccc(Cl)cc2)N(c2ccc(Cl)cc2)C(=O)N1CC(=O)NN=CC=Cc1ccc([N+](=O)[O-])o1 (stereo not given) | inactive |
| CC[C@H]1OC(=O)[C@H](C)[C@@H](O[C@H]2C[C@@](C)(OC)[C@@H](O)[C@H](C)O2)[C@H](C)[C@@H](O[C@@H]2O[C@H](C)C[C@H](N(C)C)[C@@H]2O)[C@](C)(O)C[C@@H](C)CN(C)[C@H](C)[C@@H](O)[C@]1(C)O | inactive |
| CC(C)CN(C[C@H](O)[C@H](Cc1ccccc1)NC(=O)O[C@H]1CCOC1)S(=O)(=O)c1ccc(N)cc1 | inactive |
| CC1(C)O[C@@H]2C[C@@H]3[C@H]4C[C@@H](F)C5=CC(=O)C=C[C@]5(C)[C@@]4(F)[C@@H](O)C[C@]3(C)[C@]2(C(=O)CO)O1 | inactive |
| COc1cc(=C2C=c3ccccc3=N2)[nH]c1=Cc1[nH]c(C)cc1C | inactive |
| C[C@H]1C[C@@H]2[C@@H]([C@@H](O)C[C@@]3(C)[C@H]2CC[C@]3(O)C(=O)CO)[C@@]2(C)C=CC(=O)C=C12 | inactive |
